# According to PubChem BioAssay (NCI):
# “And” between values parts separate entries of the source, which are not always exact repeats. Identical values can stand only once. Compounds without any hit were thinned out: in the full panel of roughly 83,000, 20% have a hit.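 Values shown are percent growth following 48 h exposure of cells in 96-well plates to a single concentration of compound; below 10 was considered active.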 The source made the active and inactive calls.
# Test system: MDA-MB-468 breast
# Assay: NCI-60 one-dose screen, 48 h (100 = growth as untreated, 0 = no growth, -100 = all killed)
# Conditions: 10 µM unless noted
row,Structure (SMILES),growth
1,CN1CCN(CC(=O)N(C)c2ccc(N=C(c3ccccc3)c3c(O)[nH]c4ccc(C#N)cc34)cc2)CC1,93.8% (inactive)
2,Nc1nc(N(Cc2ccccc2)c2ccccc2)c2cn[nH]c2n1,33.3% (inactive)
3,Nc1cccc(-c2nc3sccn3c2-c2ccnc(NCCCNS(=O)(=O)c3cccc4ccccc34)n2)c1,18.2% (inactive)
4,COc1cc(/C=N/NC(=O)c2cnn3c2NC(c2ccccc2)C3)ccc1OC1CCCC1 (stereo unspecified),23.3% (inactive)
5,CCN1C(=O)N(CC)C2C1NN=c1s/c(=C3\C(=O)Nc4ccccc43)c(=O)n12 (stereo unspecified),-20.9% (active)
6,CC(O)CN(CCO)CCN(CCO)CC(C)O (stereo unspecified),94.8% (inactive)
7,COc1ccc(SC2c3cc(OC)c(OC)cc3Oc3nc(N)c(C#N)c(N)c32)cc1 (stereo unspecified),-40.7% (active)
8,C=C1C(=O)O[C@H]2[C@H]1CC/C(C=Nc1ccc(C(F)(F)F)cc1N)=C\CC[C@@]1(C)O[C@@H]21,1.92% (active)
9,CCOC(=O)c1c(O)c2cc(-c3ccccc3)nc(OCC)c2c(=O)n1C,89% (inactive)
10,Cc1cc(N2CCN(CC(=O)Nc3ccc4c(ccn4Cc4ccccc4)c3)CC2)nc(N2CCCCCC2)n1,13.1% (inactive)
11,O=C1/C(=C/c2ccc(Oc3ccccc3)cc2)N=C(c2ccccc2)N1CCc1cccs1,108% (inactive)
12,CC(=O)Nc1cccc2c1CCCC2,100% (inactive) and 91.1% (inactive)
13,CC(C)C[C@@H](NC(=O)[C@@H](Cc1ccccc1)NC(=O)c1cnccn1)B1O[C@H]2[C@H](O)[C@@H](C(=O)NCCCC[C@@H]3NC(=O)[C@@H](Cc4ccccc4)NC(=O)[C@H](CC(=O)O)NC(=O)CNC(=O)[C@H](CCCN=C(N)N)NC3=O)O[C@@H](CN)[C@H]2O1,-45.5% (active)
14,COc1cnc2c(c1)C(=O)c1c-2n(CCCN2CCC(O)CC2)c(=O)c2cc(F)ccc12,-57.2% (active)
15,COc1cc2c(c(OC)c1OC)CCC(c1cccc(C(=O)Nc3ccccc3Br)c1)O2 (stereo unspecified),85.2% (inactive)
16,CC(=O)Nc1nc(C)c(C(=O)NN)s1,87.8% (inactive)
17,COc1ccc(CCN2C(=O)/C(=C/c3ccc(C4Oc5ccccc5C5CC(c6ccccc6)=NN54)cc3)SC2=S)cc1 (stereo unspecified),118% (inactive)
18,O=C(c1nn(-c2ccc(Cl)cc2)cc1O)n1nc(C(F)(F)F)cc1-c1ccccc1,32.8% (inactive)
19,CCN1CCC2(CC1)OC(c1ccccc1)C(c1ccccc1)O2 (stereo unspecified),102% (inactive)
20,Cc1cc2nc3c4cc(Cl)ccc4n(CC(=S)NCCN(C)C)c3nc2cc1C,-89.3% (active)
21,COc1cccc(NC(=O)c2cccc(-c3cc(=O)c4c(OC)c(OC)c(OC)cc4o3)c2)c1,79% (inactive)
22,CCCCCCCCCCCCCCCCCC1=NC(C)(C)CN1C(C)(C)CO,-100% (active)
23,NC(N)=Nc1ccc(Oc2cccc(NC(N)=Nc3ccc(I)cc3F)c2)cn1,-8.03% (active)
24,COC[C@H](C)n1c(C2CCOCC2)nc2cnc3cc(-c4c(C)noc4C)c(OC)cc3c21,54.5% (inactive)
25,Clc1ccc(/C=C2\CCCC3C2=Nc2ccccc2NC3c2ccc(Cl)cc2)cc1 (stereo unspecified),60% (inactive)
26,Cc1cc(C)n(-c2nc(-c3cccs3)c(C#N)c(=O)[nH]2)n1,112% (inactive)
